# Source: PubChem BioAssay (several laboratories)
# Only some compounds are listed: those with a hit (about 2.3% of all), similar ones and a draw of the others.
# GLD-1 TGE inh – GLD-1-TGE RNA interaction inhibition (C. elegans) | Q17339 | purified GLD-1 + fluorescein TGE RNA, fluorescence polarization | inhibition, % at 5.96 µM | hit rate 0.44% among 320,000;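 active = percent inhibition above a per-plate cutoff, the plate mean of test compounds plus 3 SD, cut at about 30% in these data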;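 note: 0% = DMSO wells with GLD-1 and probe and 100% = wells lacking GLD-1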
# BCLXL inh – inhibitors of human Bcl-xL; Q07817; GST-Bcl-xL / FITC-Bim BH3 peptide fluorescence polarization; inhibition, % at 10.9 µM; hit rate 0.7% among 320,000; AID 2129;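 active = inhibition above the mean of all tested compounds plus 3 SD, cutoff set per campaign, cut at about 30% in these data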;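 note: 0% = DMSO wells and 100% = unlabeled Bim-BH3 peptide competitor; inhibitors lower millipolarization by displacing the labeled peptide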
# Target sequence (Q07817 whole entry, looked up): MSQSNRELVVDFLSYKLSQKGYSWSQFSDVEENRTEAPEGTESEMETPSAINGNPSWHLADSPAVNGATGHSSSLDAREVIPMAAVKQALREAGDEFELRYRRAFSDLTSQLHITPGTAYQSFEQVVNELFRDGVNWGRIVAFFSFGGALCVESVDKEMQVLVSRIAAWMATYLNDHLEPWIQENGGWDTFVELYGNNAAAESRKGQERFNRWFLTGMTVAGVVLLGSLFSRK
# Mcl-1 Bim block – inhibitors of Bim-Mcl-1 interaction, human | Bead-based flow cytometry, Bim peptide-Mcl-1 binding | inhibition, % at 10 µM | hit rate 0.1% among 190,000; in the data active = inhibition above about 40%;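 note: 0% = no compound tracer wells and 100% = peptide blocker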
# Target sequence (Q07820 whole entry, looked up): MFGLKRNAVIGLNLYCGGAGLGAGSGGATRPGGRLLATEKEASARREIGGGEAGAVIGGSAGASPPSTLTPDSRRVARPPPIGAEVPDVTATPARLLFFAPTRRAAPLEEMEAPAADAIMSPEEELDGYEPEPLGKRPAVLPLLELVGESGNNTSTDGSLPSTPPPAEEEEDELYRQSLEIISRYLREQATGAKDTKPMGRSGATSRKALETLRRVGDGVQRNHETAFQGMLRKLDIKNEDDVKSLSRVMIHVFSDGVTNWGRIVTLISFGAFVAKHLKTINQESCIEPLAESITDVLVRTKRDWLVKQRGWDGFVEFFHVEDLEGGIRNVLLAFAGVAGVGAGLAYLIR
# MCL1-BIM inh – MCL1-BIM-BH3 interaction inhibition (human) | Q07820 | GST-MCL1 / FITC-Bim-BH3 fluorescence polarization | inhibition, % at 10.9 µM | hit rate 0.68% among 320,000;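 active = inhibition above the mean inhibition of all tested compounds plus 3 SD, set per campaign, cut at about 40% in these data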;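 note: 0% = DMSO wells and 100% = unlabeled Bim-BH3 peptide control; higher means more loss of mP so more displacement of Bim peptide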
# Mcl1 Noxa PPI – disrupts binding of human Mcl-1 to Noxa peptide; Q07820; hit rate 1.5% among 220,000; inhibition, % at 21.7 µM; TR-FRET Mcl-1/Noxa peptide binding, 2 h;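 active = compounds that cut the protein-peptide binding signal by more than 50% relative to plate controls in a single-dose test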;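 note: His-tagged Mcl-1 with rhodamine Noxa BH3 peptide and terbium anti-His antibody; 0% = Mcl-1 plus Noxa peptide wells and 100% = peptide-only wells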
# Mcl1-Bid inh – disrupts binding of human Mcl-1 to Bid peptide. inhibition, % at 21.7 µM. hit rate 0.97% among 220,000. TR-FRET Mcl-1/Bid-Dy647 peptide binding, 1536-well. Q07820;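 active = compounds that cut the binding signal by more than half at the single screening dose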;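 note: His-tagged Mcl-1 with europium anti-His antibody binding Bid BH3 peptide; 0% = Mcl-1 plus peptide wells and 100% = peptide-only wells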
# Numbers without * were called inactive; nt = no result given.
SMILES,GLD-1 TGE inh,BCLXL inh,Mcl-1 Bim block,MCL1-BIM inh,Mcl1 Noxa PPI,Mcl1-Bid inh
Cc1cc(NC(=O)c2cc3cccc([N+](=O)[O-])c3[nH]2)ccc1F,-4.4,1.5,nt,-7.7,54.3*,-2.4
CC(C)(C)OC(=O)NC(Cc1ccccc1)C(=O)O (centres undefined),6.4,12.0,nt,3.6,35.6,59.6*
C=CC(c1ccccc1)C(C(=O)c1ccccc1)N(C)C (centres undefined),nt,nt,-1.0,nt,-9.5,82.2*
CC1CCC(C(C)C)C(OC(=O)C[n+]2cc(-c3ccc(Cl)cc3)n3c2CCC3)C1 (centres undefined),-7.7,6.8,nt,8.4,36.1,92.1*
Cn1c(SCC(=O)Nc2ccc3nc(SCC(=O)N4CCCC4)sc3c2)nnc1-c1ccccc1,-0.4,10.8,-8.0,28.7,97.1*,35.2
CCN(CC)S(=O)(=O)c1cccc(C(=O)NCC2CCCCC2)c1,0.6,-0.4,nt,-4.7,nt,nt
CC[C@@]1(O)C(=O)OCc2c1cc1n(c2=O)Cc2cc3c(N)cccc3nc2-1,-2.7,6.9,nt,16.3,32.5,-94.7
COc1ccc(CCNc2nc(=S)[nH]c3cc(OC)c(OC)cc23)cc1OC,1.8,9.4,27.0,9.8,80.1*,-23.2
CCOc1cc(/C=C(\CC(=O)O)c2nc3ccccc3s2)ccc1OC,2.8,5.7,0.0,2.1,13.3,-1.2
Nc1cccc2c1C(=O)N(C(=O)c1ccc(Cl)c(S(=O)(=O)N3CCCCCC3)c1)C2=O,26.4,37.2*,-1.0,33.2,-16.6,-11.9
O=C1C(=Cc2cccn2-c2ccccc2)C(=O)c2ccccc21,105.0*,40.8*,4.0,42.2*,102.0*,72.7*
CC(=O)NC1C(=O)N=C(SCc2ccccc2)NC1=O (centres undefined),9.4,6.1,8.0,3.5,26.3,-24.4
COc1ccc(CCNc2ncnc3c2[nH]c2cc(OC)c(OC)cc23)cc1OC,5.0,-2.0,nt,-1.4,65.7*,-7.7
COc1ccc(-n2c(SCC(=O)NCC3CCCO3)nc3c(c2=O)SC(C)C3)cc1 (centres undefined),1.1,2.7,nt,4.9,nt,nt
COc1ccc([C@H]2CC(=O)C=C(c3cc4ccccc4s3)C2)cc1,-1.7,4.0,nt,3.1,nt,nt
CC(/C=N/n1c(-c2ccco2)n[nH]c1=S)=C\c1ccco1,1.9,0.3,-3.0,19.3,42.3,-47.2
COc1ccc(N2C(=O)c3ccccc3C2O)cc1 (centres undefined),9.3,3.7,nt,9.0,nt,nt
CCCCCOc1ccc(/C=c2\sc3nc(=O)c(-c4ccccc4)nn3c2=O)cc1OC,1.0,-4.5,-9.0,-13.8,21.1,-16.0
Cc1cc(SCC(=O)N/N=C/c2ccc(O)c(O)c2)c(C)cc1Br,11.1,3.3,1.0,28.9,60.5*,23.4
O=C(O)c1cccc(NC(=S)N/N=C/c2ccccc2OCc2ccc(Br)cc2)c1,0.6,11.2,-4.0,25.1,51.9*,-36.7
CCCCCc1nnc(NC(=O)c2ccc(N3CCCC3=O)cc2)s1,-1.7,-5.2,nt,-2.3,nt,nt
Cc1cccc(C(=O)N2CCC(c3nc(-c4ccc(S(=O)(=O)N5CCOCC5)cc4)no3)CC2)c1,3.4,4.0,47.0*,1.6,nt,nt
C=CCn1c(SCC(=O)NCC2CCCO2)nc2scc(-c3ccco3)c2c1=O (centres undefined),-1.4,0.2,1.0,-2.4,18.1,-24.8
O=C(Nc1ccc(Cl)c(Cl)c1)Nc1ccc([N+](=O)[O-])cn1,0.4,7.3,nt,5.2,52.7*,36.2
O=C(CN1CCN(c2ccc(O)cc2)CC1)Nc1ccc(SC(F)F)cc1,7.6,27.3,-2.0,23.9,70.1*,-63.6
SMILES,GLD-1 TGE inh,BCLXL inh,Mcl-1 Bim block,MCL1-BIM inh,Mcl1 Noxa PPI,Mcl1-Bid inh
Cc1ccc(S(=O)(=O)NC(CC(C)C)C(=O)N2CC(C)OC(C)C2)cc1 (centres undefined),-6.3,5.7,nt,2.7,nt,nt
CC1(OC(=O)C2CCCC2)C(=O)C=C2C=C(c3ccsc3)N(CCN3CCOCC3)C=C2C1=O (centres undefined),nt,nt,nt,nt,-2.1,-106.6
CCCOC(=O)c1cc(-c2ccc(/C=C3/C(=O)N(C)C(=O)C(C#N)=C3C)o2)ccc1Cl,5.9,-24.4,nt,-32.2,nt,nt
CN1C(=O)CSC1=S,2.9,2.7,nt,8.0,nt,nt
CN(C)S(=O)(=O)c1cccc(N=c2scc(-c3ccc4c(c3)NC(=O)CO4)n2CC2CCCO2)c1 (centres undefined),2.1,8.4,-1.0,3.0,-2.8,74.2*
C=CCOC(=O)C(=O)/C=C/c1c(C)n(C)n(-c2ccccc2)c1=O,3.9,3.7,0.0,5.2,-10.6,-8.6
CCOC(=O)C1=C(c2ccccc2)NC(=O)NC1c1ccc(OC)cc1 (centres undefined),-7.3,-6.6,2.0,-11.3,27.1,0.8
COc1cc2cc3c(N)c(C(=O)Nc4sc(C)c(C)c4C#N)sc3nc2cc1OC,-2.1,-1.7,5.0,13.9,98.1*,66.4*
CC1CCCC(NC(=O)CSc2nnc(C(F)(F)F)n2C)C1C (centres undefined),4.3,-2.7,nt,-2.6,nt,nt
C=CCOC(=O)c1cc(-c2ccc(/C=C3\C(=O)NC(=O)C(C#N)=C3C)o2)ccc1Cl,nt,nt,-6.0,nt,104.8*,99.0*
C/C(=N\NC(=O)c1ccccc1F)c1ccc2c(c1)Nc1ccccc1S2,8.0,-9.1,0.0,-19.5,62.3*,-12.0
COc1ccc(C(=O)c2sc3nc(-c4ccc(OC)cc4)ccc3c2N)cc1,-18.3,-4.3,0.0,-20.8,77.0*,23.4
Cc1ccc(C2C(C#N)=C(N)SC(N)=C2C#N)o1,-17.2,12.4,2.0,-1.3,84.1*,11.3
COc1cccc(N2[C@@H](CC(C)=O)c3cc(C(F)(F)F)ccc3S2(=O)=O)c1,-7.7,4.1,nt,-2.0,nt,nt
O=c1nc2s/c(=C\c3ccc(-c4ccccc4[N+](=O)[O-])o3)c(=O)n2nc1-c1ccccc1,nt,nt,3.0,nt,96.3*,-36.2
Cc1ccc(Nc2nc3ccccc3s2)c(C)c1,7.9,2.6,0.0,0.9,26.5,-1.8
N#Cc1c2c(c(=S)n(-c3ccccc3)c1N)CCCC2,23.7,34.7*,0.0,33.4,43.7,-4.5
COc1ccc(/C=c2\s/c(=C(/C#N)C(=O)NCc3ccco3)n(-c3ccccc3)c2=O)cc1,-5.5,1.8,0.0,1.7,10.0,-8.6
CN1CCN(c2nc(-c3ccccc3O)nc3ccccc23)CC1,-1.4,1.6,nt,0.8,nt,nt
O=C(O)c1cccc(-n2cccc2C=C2C(=O)c3ccccc3C2=O)c1,-10.5,11.2,27.0,7.4,26.2,-113.2
COc1ccc(CCNC(=O)CCCN2C(=O)c3ccccc3C2=O)cc1OC,1.3,2.1,-3.0,-2.7,-1.9,61.9*
Cc1ccc(/C=C2/SC(=S)N(c3ccc(S(=O)(=O)Nc4nccs4)cc3)C2=O)cc1,2.1,-3.0,nt,-1.2,56.3*,-44.3
O=C1CCCC2=C1C(c1ccc(O)c(O)c1)c1c(ccc3ncccc13)N2 (centres undefined),0.6,35.7*,7.0,52.1*,78.8*,-44.2
Cc1ccc(NC(=O)CCN2C(=O)NC3(CCCC3)C2=O)cc1S(=O)(=O)N1CCOCC1,5.4,3.0,nt,4.5,nt,nt
CCC(=O)NC1=C(NC(C)c2ccccc2)C(=O)c2ccccc2C1=O (centres undefined),-0.2,2.4,0.0,-1.3,24.3,4.8
